Compounds with a hit are over-represented: about 0.34% of the library has one in this group of screens.
Vif-APOBEC3G blk: blocks the Vif interaction with human APOBEC3G | Potency, µM (titrated, usually from 46.1 µM), hits mostly inhibitors | HeLa A3G-eYFP + Vif (tagged APOBEC3G with the HIV-1 protein that degrades it), YFP fluorescence, overnight | hit rate 0.076% among 410,000; further: nearly all actives have a fitted effect of over 60% in size
Target sequence (Q9HC16 whole entry, looked up): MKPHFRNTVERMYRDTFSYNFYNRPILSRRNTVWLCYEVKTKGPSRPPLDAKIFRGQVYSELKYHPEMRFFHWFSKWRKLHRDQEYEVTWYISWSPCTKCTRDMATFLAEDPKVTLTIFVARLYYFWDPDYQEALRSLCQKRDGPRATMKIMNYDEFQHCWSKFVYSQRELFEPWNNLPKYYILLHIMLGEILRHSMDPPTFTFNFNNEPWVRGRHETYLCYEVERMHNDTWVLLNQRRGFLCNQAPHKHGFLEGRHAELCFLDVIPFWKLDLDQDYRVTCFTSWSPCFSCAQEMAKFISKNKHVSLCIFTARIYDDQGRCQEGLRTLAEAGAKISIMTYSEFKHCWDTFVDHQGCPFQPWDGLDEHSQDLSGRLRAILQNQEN
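HeLa cells stably expressing Vif and C-terminally eYFP-tagged A3G, seeded overnight at 37 deg C, then exposed to compound by pintool overnight at 37 deg C. Rise in yellow fluorescence (Ex 488/Em 500-530, Acumen) marks blocked Vif-driven A3G degradation.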
Vif-APOBEC3F blk: inhibitors of Vif-A3F interaction | hit rate 0.2% among 390,000 | HeLa A3F-eYFP + Vif (tagged APOBEC3F with the HIV-1 protein that degrades it), YFP fluorescence increase | Potency, µM (series often up to 46.1 µM); further: nearly all actives have a fitted effect of over 65% in size
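HeLa cells stably expressing A3F-eYFP plus Vif, plated and incubated overnight at 37 deg C, then exposed to compounds overnight at 37 deg C. Blocked degradation read as raised yellow fluorescence (Ex 488/Em 500-530).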
Epigenetic reg: epigenetic control regulation, reporter derepression; murine LDR cells, GFP reporter derepression, 30 h; Potency, µM (series often up to 53.9 µM), actives largely listed as activators; hit rate 0.2% among 280,000; AID 1865; further: nearly all actives have a fitted effect of over 60% in size
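In this reporter-derepression format, murine cells bearing a silenced integrated CMV-GFP locus incubate with test compound (30 h, 37 C), then are washed and imaged; fluorescent objects of 20–120 um count as induced cells.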
Hits are given with their value; - = inactive; ? = inconclusive; . = no result given. The call rests on the fitted dose curve; in most records, active means well fitted curve in the direction sought with a large enough effect; inconclusive means small, poorly fitted or top-dose-only effect, or another doubt; inactive means no such curve, though single readings can be large; an effect the other way counts as inactive or inconclusive.

SMILES	Vif-APOBEC3G blk	Vif-APOBEC3F blk	Epigenetic reg
O=C(CSc1nc2ccccc2c(=O)[nH]1)c1cccs1	-	-	-
CCn1nc(C)c(CCN(C)C(=O)Nc2cc(C)cc(C)c2)c1C	-	-	-
COc1cc(C(=O)Nc2ccccc2-c2nc(-c3ccccc3)no2)cc(OC)c1OC	-	-	0.631µM
COc1ccccc1N1CCN(C(=O)c2cc(-c3ccc(C)c(F)c3)on2)CC1	.	.	-
O=C1S/C(=C\c2ccc(N3CCOCC3)o2)C(=O)N1Cc1ccc(F)cc1	?	?	3.55µM
Cc1cc(C(F)(F)F)c2c(N)c(C(=O)Nc3cc(C)on3)sc2n1	-	11.2µM	?
CC(C)(C)C(=O)Nc1c(C(=O)N2CCN(c3ccc(F)cc3)CC2)oc2ccccc12	-	-	-
CC(C)NC(=O)c1sc2nc(-c3cccs3)cc(-c3cccs3)c2c1N	-	?	-
CN(C)c1ccc(/C=C/c2nccc3ccccc23)cc1	11.2µM	.	.
O=C(OCCN1C(=O)c2ccccc2C1=O)c1cc(S(=O)(=O)N2CCOCC2)ccc1Cl	-	-	-
COc1ccc2cc(/C=C3\SC(=S)NC3=O)c(N3CCOCC3)nc2c1	-	-	-
CCN(CC)C(=O)CSc1nc(-c2ccccc2)cc(-c2ccc(OC)cc2)c1C#N	-	-	-
Cc1ccnc2ccc(N)cc12	-	.	.
COc1ccc(CNC(=O)CCc2c(C)c3cc4c(C)c(C)oc4cc3oc2=O)cc1OC	-	-	-
COc1ccc(-c2nc(CSc3nncn4c3cc3sccc34)c(C)o2)cc1OC	-	-	-
CCN(CC)c1ccc2cc(-c3nnc(-c4ccccc4)o3)c(=O)oc2c1	?	-	3.2µM
COc1cc(/C=C(\C#N)c2nc3ccccc3s2)ccc1OCC(=O)Nc1ccccc1	10µM	?	3.16µM
CCN(CC)c1ccc2cc(-c3nc4ccccc4n3C)c(=O)oc2c1	?	11µM	7.1µM
COc1ccccc1N1CCN(S(=O)(=O)CCNC(=O)COc2ccc(C(C)C)cc2)CC1	-	-	-
COC(=O)C1=C(C)N(Cc2ccco2)C(=O)/C1=C\c1ccc([N+](=O)[O-])cc1	?	3.16µM	?
COc1ccc(C(=O)/C=C2\Sc3ccccc3N2C)cc1	-	-	-
COc1cc(OC)c(OC)cc1/C=C/c1nccc2ccccc12	-	.	.
CN(C)c1ccc(C=Cc2cnccn2)cc1	-	-	.
O=[N+]([O-])c1ccc(/C=N/NC(=S)Nc2ccc(Cl)cc2Cl)s1	?	-	22µM
COc1cccc(CNC(=O)c2ccc(NC(=O)N3CCCCc4ccccc43)cc2)c1	-	-	-
SMILES	Vif-APOBEC3G blk	Vif-APOBEC3F blk	Epigenetic reg
Cc1ccc(C)c(S(=O)(=O)/N=C2\C=C(NS(=O)(=O)c3ccccc3)C(=O)c3ccccc32)c1	-	-	.
CCSc1ncc(Cl)c(C(=O)Nc2sc3c(c2C(=O)NC)CCCC3)n1	-	?	7.1µM
O=C(NCCc1cccs1)c1ccc(Cl)c(Cl)c1	-	2.5µM	-
COc1cc(NC(=O)COCc2cc(-c3ccc(F)cc3)on2)cc(OC)c1OC	-	-	-
CCOC(=O)c1c(NC(=O)c2ccccc2)sc2c1CCc1ccccc1-2	-	?	-
CC(C)(C)n1ncc2c(=O)n(Cc3cc(C(F)(F)F)ccc3Cl)cnc21	-	.	.
O=C(CSc1nnc(CNC(=O)c2ccccc2)n1-c1cccc(Cl)c1)Nc1ccccc1F	-	-	-
CC(C)(C)n1ncc2c(=O)n(Cc3ccc(OC(F)(F)F)cc3)cnc21	-	.	.
COc1cc(/C=C(/C#N)c2nc3ccccc3[nH]2)ccc1OCC(=O)Nc1ccccc1C(C)C	-	10µM	-
CCn1nc(-c2ccccc2)c2nc3ccccc3nc21	12.6µM	25.1µM	-
CCOC(=O)CCCC(=O)N1CCN(/[N+]([O-])=N/Oc2ccc([N+](=O)[O-])cc2[N+](=O)[O-])CC1	-	.	.
COc1cccc(N2CCN(Cc3nc4scc(-c5ccccc5)c4c(=O)[nH]3)CC2)c1	8.9µM	-	-
CN(C)/[N+]([O-])=N/Oc1ccc([N+](=O)[O-])cn1	-	.	.
COc1ccc(Nc2nc3cc(C)ccc3cc2C#N)cc1	?	22µM	.
Cc1ccc2[nH]c(O)c(N=Nc3ccccc3[N+](=O)[O-])c2c1	-	-	.
CCNc1ccc(Br)cc(C(=O)/C=C/c2ccccc2Cl)c1=O	10µM	?	.
CC(C)(C)OC(=O)N1CCC(c2c(C(=O)N3CCN(c4ccccn4)CC3)cnn2-c2cccc(F)c2)CC1	-	-	-
CCOc1ccc(C(=O)NCCc2csc(-c3cccnc3)n2)cc1	-	-	-
COc1ccc(/C=C/C=C2\NC(=S)NC2=O)cc1	?	12.6µM	?
C#CCSc1nc(-c2cccs2)ccc1C#N	-	2.82µM	-
CCc1ccccc1NC(=O)Cn1nc(C)c2nn(-c3ccc(Cl)cc3)c(C)c2c1=O	-	-	-
C[C@@H]1[C@H](c2ccccc2)OCCS(=O)(=O)N1Cc1ccccc1Br	-	.	.
Clc1ccc2ccc3cccnc3c2n1	-	-	.
C/C(=N\NC(=O)C(C)n1nc(C)c([N+](=O)[O-])c1C)c1ccccc1O (stereo not given)	-	5.6µM	-
Cc1ccc(N=Cc2sc(O)c3ccccc23)cc1	?	?	16µM
SMILES	Vif-APOBEC3G blk	Vif-APOBEC3F blk	Epigenetic reg
COCCNC(=S)N/N=C(\C)c1ccccc1OC	-	-	?
Cc1ccc(Cl)cc1NS(=O)(=O)c1cc2c3c(c1)CC(=O)N3CCC2	-	-	-
C=CCOC(=O)NC(c1ccc(F)c(F)c1)C(C(=O)CCl)C(=O)OC (stereo not given)	.	.	-
CCOC(=O)/C(=C/C=C1\Sc2ccccc2N1CC)C(C)=O	?	-	?
CCOC(=O)c1ccc(Nc2nc3ccccc3nc2NS(=O)(=O)c2ccc(Cl)cc2)cc1	-	7.1µM	-
CC1(C)CC(=O)c2cc(-c3nc(-c4ccc(Br)cc4)cs3)c(=O)n(-c3ccccc3)c2C1	-	-	-
Cc1cc(NC(=S)NC(=O)C2CC2)ccc1Br	-	-	-
COc1ccc(C2=Nc3ccc(OC(F)(F)F)cc3NC(c3cccnc3)=N2)cc1	.	.	-
O=C1N/C(=C/c2ccc(N3CCCC3)cc2)C(=O)N1c1ccccc1	-	?	15.8µM
CCn1c2ccc(OC)cc2c2nc3ccccc3nc21	-	.	-
O=C(N/N=C/c1ccccc1)c1ccc2c(c1)OCO2	-	-	.
CCSc1ncc(Cl)c(C(=O)Nc2sc3c(c2C(=O)OC)CCCC3)n1	-	.	.
COc1cc(OC)cc(C(=O)N(Cc2ccco2)Cc2cccs2)c1	-	.	.
CN(Cc1ccccc1)c1ccc(/C=C/c2sc3ccccc3[n+]2C)cc1	-	.	.
CCOc1ccc(CNC(=O)c2cccc(NC(=O)N3CCSc4ncccc43)c2)cc1OC	-	-	-
c1cc(SC2CCCCC2)cc(-c2nc3cnccn3c2NC2CCCCC2)c1	?	25µM	.
